Screening data: PubChem, Broad Institute
PAX8 reporter: inhibitors of PAX8-driven TPO luciferase reporter, primary screen, RMG-I cells, single concentration. inhibition, % at 12.6 µM. SteadyGlo, 24 h. AID 652154, 2013. hit rate 1.2% among 360,000;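 active means mean replicate inhibition at least 60% with every replicate also reaching 60%; inconclusive means only one of the two criteria is met; inactive means mean below 60% and not all replicates reaching 60%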;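 further: luciferase light reporting Pax8 driven TPO promoter activity; plate controls were median of neutral control wells for no effect and mitoxantrone controls for full effect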
EWS-Fli inh: EWS/Fli-driven NR0B1 reporter inhibitors, primary screen, A673 cells, NR0B1 luciferase, luminescence, MLPCN library; viability-normalised; inhibition, % at 12.6 µM; hit rate 0.67% among 350,000;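 active means mean inhibition of at least 50% after viability correction, with every replicate also passing that limit; inconclusive means mean reaches 50% but only one of two replicates passes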;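 further: firefly luciferase signal divided by Alamar Blue viability fluorescence both relative to DMSO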
MITF TRPM1 HTS: activators of MITF-driven TRPM1 promoter reporter, primary screen, cell-based, SK-MEL-5, luciferase, single point. SK-MEL-5 TRPM1-promoter luciferase, 24 h; % of positive control, neutral wells = 0. activation, % at 12.5 µM. hit rate 0.75% among 300,000;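 active means mean activation of at least 80% with every replicate also reaching 80%; inconclusive means mean reaches 80% but some replicate falls short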;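 further: 0% = neutral control wells and 100% = parthenolide positive control wells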
MITF TRPM1 inh: inhibitors of MITF-dependent TRPM1 promoter reporter, primary screen, cell-based, SK-MEL-5, single point, luciferase. inhibition, % at 12.5 µM. SK-MEL-5 TRPM1 promoter luciferase, 24 h. hit rate 0.83% among 330,000. AID 488899, 2010;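 active means mean inhibition across replicates of 60% or more, whatever share of single replicates reaches that level; inconclusive means some that reach 60%, reason not given; inactive means mean inhibition across replicates below 60%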
esBAF inh: Bmi1 luciferase reporter increase in mESCs, primary screen, esBAF inhibitor project, mouse ES cells, Bmi1 luciferase knock-in, single point. reporter increase, % at 12.5 µM. AID 602393, 2012. 24 h; 100% = twice the neutral-well signal. hit rate 2% among 350,000; in the data active means activation above about 40%; inconclusive means no clear call, values can overlap the other calls;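 further: 0% = median of the plate's neutral control wells and 100% = double that signal; a rise in the Bmi1 reporter signal indicates esBAF inhibition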
Wnt bcat act: Wnt/beta-catenin pathway activators, primary screen, cell-based, plate reader, single point | activation, % at 9.35 µM | Wnt/beta-catenin reporter cell assay, activator | hit rate 1.2% among 300,000 | AID 743398, 2014; in the data active means activation above about 30%, passing the limit was not always enough; inconclusive means no clear call, values can overlap the other calls;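 further: 0% = neutral control wells and 100% = positive control wells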
Active calls of the source: *; ? = inconclusive; · = no result given; ! = repeats disagree. The list is not random: actives were taken first. Their share in the collection is about 4%.

SMILES | PAX8 reporter | EWS-Fli inh | MITF TRPM1 HTS | MITF TRPM1 inh | esBAF inh | Wnt bcat act
C/C(=N\OCc1ccc(C#N)cc1)c1ccc(S(=O)(=O)N(C)C)cc1 | -43.5 | -54.8 | 95.6* | -94.8 | 51.2* | 23.5
Cc1cc(C)n2nc(C(=O)Nc3ccc4c(c3)CCC4)nc2n1 | -44.2 | -59.0 | 48.5 | -48.3 | 56.5* | 20.0
CC(=O)NC(=S)Nc1ccc(NC(=O)c2cccs2)cc1 | -57.2 | · | 52.0 | -55.7 | · | ·
COc1ccc(NC(=O)N(C)C[C@@H]2OCCCC[C@@H](C)Oc3ccc(NS(=O)(=O)c4ccc(F)cc4)cc3C(=O)N([C@H](C)CO)C[C@@H]2C)cc1 | -5.2 | -8.2 | · | · | -6.8 | ·
C[C@@H]1CN([C@@H](C)CO)C(=O)c2cc(NS(=O)(=O)c3ccccc3)ccc2O[C@@H](C)CCCCO[C@H]1CN(C)S(=O)(=O)c1ccc(Cl)cc1 | -3.1 | 9.4 | · | · | · | ·
Cc1cc(=O)oc2cc(NC(=O)c3cccc(S(C)(=O)=O)c3)ccc12 | -120.3 | -69.5 | 92.5* | -89.7 | ? | 7.4
Cc1ccc(S(=O)(=O)N(C)C[C@H]2OCCCC[C@H](C)Oc3ccc(NC(=O)NC(C)C)cc3C(=O)N([C@@H](C)CO)C[C@@H]2C)cc1 | -29.8 | -6.7 | · | · | 3.9 | ·
CC(C)NC(=O)c1ccc2c3n(nc2c1)-c1ccc(Cl)cc1CO3 | -283.4 | -97.7 | 102.3* | -104.7 | 74.8* | 33.7*
COc1ccc(-c2ccc(-c3nnn(CC(C)=O)n3)cc2)cc1 | · | · | 50.5 | -45.8 | 22.0 | ·
O=C(C[C@H]1CC[C@@H]2[C@H](COC[C@H](O)CN2C(=O)c2cccnc2)O1)NCc1ccccc1 | -18.2 | 1.5 | · | · | -4.3 | ·
CC1CC(C)CN(CCCNC(=O)c2ccc3nc(N4CCCCC4)sc3c2)C1 (stereo not drawn) | -142.8 | -41.9 | · | · | 55.4* | -3.6
O=C(Nc1ccc(F)cc1)c1ccccc1NC(=O)C1CC=CCC1C(=O)O (stereo not drawn) | -40.8 | -11.0 | 3.1 | 0.0 | 6.9 | 5.9
COc1ccc(NC(=O)N(C)C[C@H]2Oc3c(NC(=O)c4ccc(-c5nccs5)cc4)cccc3C(=O)N([C@@H](C)CO)C[C@H]2C)cc1 | · | -11.3 | · | · | 6.4 | ·
COc1cccc(C#Cc2ccc3c(c2)O[C@@H](CN(C)C(=O)c2ccccn2)[C@H](C)CN([C@@H](C)CO)S3(=O)=O)c1 | 73.3* | 22.1 | · | · | 6.6 | ·
CCC(=O)N1[C@@H]2Cn3c(ccc(-c4ccncc4)c3=O)[C@H]1[C@@H](C(=O)NC1Cc3ccccc3C1)[C@@H]2CO | -6.2 | 0.5 | · | · | 0.1 | ·
COc1ccc(-c2nc(-c3cccs3)no2)cc1 | 40.5 | 82.5* | -23.3 | 22.0 | · | 8.9
O=C(CC(c1ccccc1O)N1CCCCC1)N1CCCCC1 (stereo not drawn) | -83.8 | · | · | -7.2 | · | 38.5*
Fc1ccccc1/C=N/Nc1nc2ccccc2o1 | -131.3 | -51.9 | 36.7 | -38.9 | -7.9 | 22.0
Clc1ccc2nc(CSc3nncn3-c3ccccc3)cn2c1 | · | · | -7.7 | 7.7 | -1.0 | -5.0
CCCCNC(=O)C(=O)N/N=C/c1ccc(OCc2ccccc2)cc1 | 22.7 | -6.7 | -12.6 | 11.5 | · | -1.2
O=C(c1[nH]c(C(F)(F)F)nc1-c1ccccc1)N1CCN(c2cccc(C(F)(F)F)n2)CC1 | 22.7 | 54.6* | · | · | -12.2 | -1.1
O=C(C[C@H]1CC[C@H](NC(=O)Nc2ccc(F)cc2)[C@H](CO)O1)NCc1ccccn1 | -7.9 | 1.4 | · | · | -5.5 | ·
CCN(CC)C(=O)c1cc(-c2ccc(Br)cc2)on1 | · | · | ? | -87.0 | 75.1* | ·
O=[N+]([O-])c1cccc(C=NN2CCCCCC2)c1 | -183.8 | -91.2 | 52.5 | -48.6 | 78.8* | -2.0
CC1=NN(c2ccccc2)C(=O)C1N=Nc1ccc(N)cc1 (stereo not drawn) | · | · | 12.8 | -11.4 | 25.6 | ·
SMILES | PAX8 reporter | EWS-Fli inh | MITF TRPM1 HTS | MITF TRPM1 inh | esBAF inh | Wnt bcat act
CCOC(=O)c1nnn(CC(=O)NC(=O)Nc2cccc(CC)c2)c1C(=O)OCC | -6.9 | 9.3 | 3.7 | -6.3 | -8.0 | 35.9*
Cc1ccc(-c2ccc([C@@H]3[C@@H](CO)N4CCCCN(C(=O)c5ccc(F)cc5)C[C@H]34)cc2)cc1 | 3.3 | 1.2 | · | · | -4.8 | ·
CCC(=O)Nc1cccc(NC(=S)NC(=O)c2ccc(Cl)cc2)c1 | · | · | 54.1 | -50.9 | 61.1* | -3.3
COc1ccc2c3c(n(C)c2c1)[C@H](CO)N(C(=O)CC1CC1)CC31CN(C(=O)C2CCC2)C1 | 4.9 | -3.0 | · | · | · | ·
O=C(N[C@@H]1CC[C@@H](CCNC(=O)C2CCCC2)O[C@@H]1CO)c1ccncc1 | 0.1 | 2.7 | · | · | 0.2 | ·
Cc1ccc(C(=O)Nc2ccc3cn[nH]c3c2)cc1S(=O)(=O)N1CCCCC1 | · | · | 12.0 | -11.7 | 75.3* | 17.9
O=C(CNC(=O)c1ccccc1)OC1CCCCC1 | -121.3 | -43.0 | 47.4 | -43.6 | · | 47.1*
Cc1ccccc1NC1=C/C(=N\S(=O)(=O)c2cccs2)c2ccccc2C1=O | 109.7* | · | · | 86.5* | -73.7 | -28.5
O=C(Nc1ccc(N2CCOCC2)c(S(=O)(=O)Nc2ccccc2Cl)c1)c1ccccc1 | 15.7 | 7.1 | -10.6 | 7.1 | 3.3 | -1.8
NC(=O)[C@H]1CC2(CC(c3cccc(NC(=O)CC(c4ccccc4)c4ccccc4)c3)=NO2)CN1C(=O)C(c1ccccc1)c1ccccc1 (stereo partly drawn) | 68.9* | 3.6 | -30.5 | 32.1 | -2.1 | -5.2
O=C(C[n+]1ccc(C(=O)N/N=C/c2ccc(O)cc2)cc1)c1ccccc1 | -10.4 | · | 8.3 | -8.4 | 10.5 | -2.1
Cc1cc(C)n(C(=O)COc2ccc([N+](=O)[O-])cc2)n1 | 6.0 | · | -1.0 | 2.3 | -2.4 | ·
Cc1cc(NC(=S)NC(=O)C2CC2)ccc1Br | -48.5 | · | 31.8 | -24.9 | 63.9* | ?
N#CCn1c2ccccc2c2nc3ccccc3nc21 | -21.7 | -16.4 | 9.5 | -8.6 | · | 9.7
C[C@H](CO)N1C[C@H](C)[C@@H](CN(C)C(=O)Nc2cccc3ccccc23)Oc2ccc(NC(=O)C3CCCCC3)cc2C1=O | 18.0 | 1.8 | · | · | -0.2 | ·
Cc1cccc(-c2nc(C#N)c(N3CCCCC3)o2)c1 | -40.5 | -60.5 | 71.7 | -69.6 | 50.0* | 15.2
COc1ccccc1C#Cc1ccc([C@H]2[C@@H](C#N)N(C(=O)C3CCCCC3)[C@H]2CO)cc1 | 73.4* | 63.2* | · | · | -0.1 | ·
CC[C@@]1(O)C(=O)OCc2c1cc1n(c2=O)Cc2cc3c(CN(C)C)c(O)ccc3nc2-1 | 101.8* | 63.4* | -78.4 | 79.5* | -46.3 | 5.1
COc1ccccc1-c1cnc2c(c1)C(=O)N([C@H](C)CO)C[C@@H](C)[C@H](CN(C)C(=O)c1ccncc1)O2 | · | -4.8 | · | · | -2.7 | ·
Fc1ccc(/C=C2\CCCC3=C2Nc2ncnn2C3c2ccc(F)cc2)cc1 (stereo not drawn) | · | · | · | 87.8* | -21.6 | ·
C[C@H]1CCCCO[C@@H](CN(C)C(=O)Nc2ccc(C(F)(F)F)cc2)[C@@H](C)CN([C@@H](C)CO)C(=O)c2cc(NS(=O)(=O)c3ccc(F)cc3)ccc2O1 | -21.0 | -7.2 | · | · | -4.4 | ·
CCN(CCn1cccn1)C(=O)c1cc(COc2cc(C)ccc2C)on1 | -244.8 | -97.6 | 61.0 | -59.6 | 69.7* | ?
O=C(Cc1ccccn1)N[C@H]1CC[C@H](CCn2cc(-c3ccccc3)nn2)O[C@@H]1CO | 78.8* | -5.8 | · | · | 4.9 | ·
C[C@@H]1CN([C@H](C)CO)C(=O)c2cc(NC(=O)Nc3ccc(C(F)(F)F)cc3)ccc2O[C@H]1CN(C)S(C)(=O)=O | -9.1 | 1.1 | · | · | -7.4 | ·
